# Screens: PubChem BioAssay, National Center for Advancing Translational Sciences (NCATS)
# An excerpt weighted towards active compounds, which were near 11% of everything screened.
# NPR1 antag = human Npr1 receptor antagonism; P16066; HEK293 hNpr1 GloSensor cGMP, ANP-stimulated luminescence; Potency, µM (titrated, usually from 46.3 µM), without a hit: at the top dose activity change, negative = inhibition, actives largely listed as inhibitors; 1.6% of 76,000 active; AID 1347048; calls by dose curve; further: nearly all actives have a fitted effect of over 60% in size
#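 Compound pre-incubated 30 min at room temperature on GloSensor-loaded HEK293 cells stably carrying hNpr1 and the pGS-40F cGMP biosensor. Stimulation uses hNppA at 0.1 nM final; luminescence is taken at baseline and 20 min post-agonist.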
# 3T3 cytotox = NIH 3T3 cell cytotoxicity. NIH 3T3 viability, CellTiter-Glo ATP luminescence, 48-72 h. Potency, µM (series often up to 96.7 µM), inactives show at the top dose activity change, negative = cytotoxicity, hits mostly inhibitors. 4.3% of 94,000 active. AID 1345082; further: nearly all actives have a fitted effect of over 55% in size
#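 ATP-dependent luminescence (CellTiter-Glo) served as the viability signal for NIH 3T3 cells treated with compound for 48 or 72 hr at 37 °C.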
# HEK293 tox = HEK 293 cell cytotoxicity; 6.6% of 94,000 active; HEK 293 viability, ATP luminescence (CellTiter-Glo), 48-72 h; Potency, µM (series often up to 115 µM), for inactives: at the top dose activity change, negative = cytotoxicity, hits mostly inhibitors; further: nearly all actives have a fitted effect of over 60% in size
#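 Pintool-delivered compounds were incubated with HEK 293 cells (250 cells/well) at 37 degree Celsius for 48 or 72 hr. ATP-dependent luminescence (CellTiter-Glo) then reported remaining viable cells.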
# FLuc inh = Photinus pyralis luciferase inhibition. P08659. purified P. pyralis luciferase, luminescence, biochemical. Potency, µM (titrated, usually from 115 µM), usual class: inhibitors. 2.5% of 76,000 active; further: nearly all actives have a fitted effect of over 65% in size
# Target sequence (P08659 whole entry, looked up): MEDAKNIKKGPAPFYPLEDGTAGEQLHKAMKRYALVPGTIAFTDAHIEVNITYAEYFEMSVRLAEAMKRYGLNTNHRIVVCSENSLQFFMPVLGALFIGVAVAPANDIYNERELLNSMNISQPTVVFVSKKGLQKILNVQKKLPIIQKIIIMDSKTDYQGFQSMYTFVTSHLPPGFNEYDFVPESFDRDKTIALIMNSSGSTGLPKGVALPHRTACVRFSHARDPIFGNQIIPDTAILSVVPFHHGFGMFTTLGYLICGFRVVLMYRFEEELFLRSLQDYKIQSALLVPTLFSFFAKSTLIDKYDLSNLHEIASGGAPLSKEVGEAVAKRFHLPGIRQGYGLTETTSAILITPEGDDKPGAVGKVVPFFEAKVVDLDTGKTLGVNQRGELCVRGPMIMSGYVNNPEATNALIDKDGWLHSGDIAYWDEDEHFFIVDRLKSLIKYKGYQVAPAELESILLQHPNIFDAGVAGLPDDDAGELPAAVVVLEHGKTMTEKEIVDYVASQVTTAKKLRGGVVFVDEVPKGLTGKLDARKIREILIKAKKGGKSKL
#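 Luminescence read by CCD imaging after purified firefly luciferase (10nM final) was added to substrate buffer holding 10uM D-luciferin and 10uM ATP, pH 7.5, pre-dosed with compound.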
# * hit, by the source's call; i = inactive; ? = inconclusive; / = no result given; ! = a repeat was not active; [ ] = another dose, or the depositor's remark. Unless noted, the call rests on the fitted dose curve; in most records, active means well fitted curve in the direction sought with a large enough effect; inconclusive means small, poorly fitted or top-dose-only effect, or another doubt; inactive means no such curve, though single readings can be large; an effect the other way counts as inactive or inconclusive. On the % scale 0 is the no-effect control and ±100 the full control effect; potency means the concentration at half of the fitted maximal effect.
SMILES,NPR1 antag,3T3 cytotox,HEK293 tox,FLuc inh
CC(C)c1ccc(NC(=O)[C@@H]2COCC(=O)N2Cc2ccccc2)cc1,-10%,?,-23%,i
COc1cccc(C(=O)N2CCC(N3C[C@H](O)C[C@H]3C(=O)Nc3ccc(F)cc3)CC2)c1,-14%,-21%,-18%,i
COc1cccc(Nc2cnc3ccc(-c4ccccc4OC)nn23)c1,-3%[70.6 µM],?,79µM*,i
COc1ccccc1-c1ncc(CNc2ncncn2)s1,-1%,-30%,?,i
CNC(=O)c1ccc(CNc2nc(CCN)nc3sc(C)c(C)c23)o1,-18%,?,50µM*,i
COc1ccccc1CC(=O)Nc1cnc(-c2cccc(Cl)c2)nc1,-19%,?,?,13µM*
O=C(Nc1ccc(Cl)cc1)N1CCc2nc(C3CC3)nc(-c3ccc(Cl)cc3)c2C1,1%,?,28µM*,i
CC(=O)N1CCN(c2cc(-c3ccccc3)nc3c(C)noc23)CC1,1%[70.6 µM],89µM*,-18%[172 µM],i
COc1ccccc1CC(=O)N1CCCc2ncc(C(=O)Nc3ccccc3C)cc21,-3%[70.6 µM],-29%[138 µM],?,i
COc1ccc(C(=O)NC[C@@H]2C=C(C)[C@H](Cc3nc4ccncc4[nH]3)C[C@H]2C(C)C)cc1,-27%[70.6 µM],?,89µM*,i
CC(=O)NC[C@@H]1C=C(C)[C@H](Cc2nc3ccc(C)cc3[nH]2)C[C@H]1C(C)C,?,71µM*,?,i
O=C(Nc1ccccn1)[C@@H]1C[C@@H](c2ccc(F)cc2)N(Cc2ccccc2)C1,?,?,?,i
CCCN(C)c1nccnc1OC1CCN(C(=O)CC)C1 (centres undefined),4%,-19%,-5%,i
Oc1ccccc1CNC1(Cc2cc(-c3ccccc3)on2)COC1,-4%[70.6 µM],?,-21%[172 µM],i
COC(=O)CNC(=O)c1cc(-c2ccccc2)nc2c1cnn2C,/,-29%[138 µM],-5%[172 µM],/
COc1ccc(Cl)cc1C(=O)NC1CCN(c2cc(-c3cccs3)[nH]n2)CC1,-22%,7.9µM*,?,i
COc1ccc(NC(=O)N2C[C@@H]3C[C@H](C2)c2ccc(NC(=O)COc4ccccc4)c(=O)n2C3)cc1,1%,-27%,-23%,?
CCCCCNC(=O)C1CCCN(c2nccc(Nc3ccccc3OC)n2)C1 (centres undefined),/,?,40µM*,/
N#Cc1ccc(C(=O)Nc2ccc([C@@H](O)[C@H]3COCC(=O)N3Cc3ccccc3F)cc2)cc1,-3%,-28%,?,i
CC1=C[C@@H](CN2CCN(c3ccccc3)CC2)[C@H](C(C)C)C[C@H]1Cc1nnc(-c2cncn2C)o1,0%,?,35µM*,i
COc1ccccc1CN1CC(c2noc(-c3ccc(C)cc3C)n2)CC1=O (centres undefined),-16%,?,40µM*,i
COc1ccccc1C(=O)N1CCC(N2C(=O)c3c(c(C)nn3-c3ccccc3)C2C)C1 (centres undefined),/,?,45µM*,/
COCC(=O)N1CCCN(c2ccc3nnc(-c4ccccc4)n3n2)CC1,/,-11%,?,/
O=C(NCCc1ccccc1)c1ccc2nc(-c3ccccn3)oc2c1,/,?,89µM*,/
COc1cccc(CNC(=O)CNC(=O)c2cccc(-c3ccc(C(F)(F)F)cc3)c2)c1,/,?,22µM*,/
SMILES,NPR1 antag,3T3 cytotox,HEK293 tox,FLuc inh
CC(=O)N1CCC(N2C[C@H](O)C[C@H]2c2nc(-c3ccc(C(F)(F)F)cc3)no2)CC1,-10%[70.6 µM],?,71µM*,?
COC(=O)N1CCC2(C1)C(=O)N(CCc1ccccc1)c1ccccc12 (centres undefined),0%,?,63µM*!,i
COc1ccc(-c2cc(N3CCCC(NC(=O)CCc4ccccc4OC)C3)n[nH]2)cc1 (centres undefined),-4%,?,40µM*,i
CCn1ccc(C(=O)N2CCCN(c3cc(-c4ccc(OC)cc4)[nH]n3)CC2)n1,-4%,2%,-21%,?
COc1ccccc1-n1c(=O)c(C(=O)Nc2ccc(F)cc2)nc2cccnc21,/,i,3%,/
COc1ccc(C)cc1NC(=O)C1CC(=O)N(c2n[nH]c3cc(Br)ccc23)C1 (centres undefined),-19%,?,45µM*,i
Cc1noc(C)c1CN1CCNc2cc(-c3ccccc3)ncc2C1,0%[70.6 µM],?,?,63µM*
Cc1ccc(CN2CCn3c(nn(-c4ccncc4)c3=O)C2)cc1,20µM*,?,?,i
COc1ccc(CN2CCC(N3Cc4cnc(C)n4C3=O)CC2)cc1,0%[70.6 µM],-18%[138 µM],?,i
CC(=O)N1CCCC(N2C(=O)c3c(c(C)nn3-c3ccccc3)C2C)C1 (centres undefined),/,-16%,-7%,/
Cc1ccccc1-c1nccc2c(=O)cc(C3=CCOCC3)oc12,1%[70.6 µM],?,?,i
COc1ccc(CN2CCNc3cnc(Nc4ccccc4)cc3C2)cn1,-4%[70.6 µM],?,?,i
COc1ccc(-n2nc(C3CCCN(C(=O)c4ccc(C(F)(F)F)cc4)C3)[nH]c2=O)cc1 (centres undefined),-5%,-16%,?,i
CN(C)c1cccc(NC(=O)c2ccnc(-c3nnc4ccc(N5CCOCC5)nn34)c2)c1,5%,?,-28%,i
Cc1nn(-c2ccccc2)c(Oc2ccccc2F)c1CCC(=O)NCc1ccco1,?,?,45µM*,i
N#Cc1ccc(CN2C[C@@H](COCC(N)=O)[C@H](c3ccncc3)C2)cc1,-11%,-15%,89µM*,i
CC(C)(C)C(=O)NC1CCN(c2ccc3nnc(C4CC4)n3n2)C1 (centres undefined),/,-24%,-3%,/
COc1ccc(N2CCN(c3nc(C(=O)NC4CC4)cs3)CC2)cc1,?,28µM*,32µM*,i
Cc1nn2c(c1-c1cccnc1N1CCOCC1)N(Cc1ccc3c(c1)CCO3)CCC2,-19%[70.6 µM],45µM*,-23%[172 µM],i
CC(C)c1ccc(CC(=O)N2CCCc3ncc(C(=O)NCC4CCCO4)cc32)cc1 (centres undefined),2%[70.6 µM],?,?,i
Cc1ccc(CC(=O)N2CCC(c3n[nH]c(=O)n3-c3ccc(C)cc3)CC2)cc1,-7%,?,4%,i
CCC(C(=O)NCCn1ccn2nc(-c3cccc(OC)c3)cc2c1=O)c1ccccc1 (centres undefined),?,?,?,14µM*
COc1cccc(CN2CCC3(CC2)c2[nH]c4ccccc4c2CCN3C)c1,0%,22µM*,25µM*,i
CC(C)C(=O)N1CCC2(CC1)OC(=O)N(Cc1ccccc1)C2(C)c1cccnc1 (centres undefined),2%[70.6 µM],20µM*,-17%[172 µM],i
CN(CC1CCOCC1)C(=O)c1cccc(Br)c1,0%,-1%,5%,i
CNC(=O)C1CCN(C(=O)c2ccc(-c3ccccc3OC)cc2)CC1,/,-2%,i,/
CCc1[nH]c2c(CNC(=O)C(C)O)cc(C)cc2c1C (centres undefined),-8%,-16%,-17%,i
O=C(NCCc1ccccn1)c1nc(-c2ccccc2)cc2[nH]ccc12,-22%[70.6 µM],?,79µM*,?
C=CCCC(=O)N1C[C@@H](C(=O)OCC)[C@@H]2Oc3ccccc3[C@@H]21,/,?,-4%,/
